Calls of active or inactive are those of the source. The calls were made as follows: active = hit-call score of the fitted dose curve at least 0.9, where 1 is the maximum; inactive = score below 0.9.

What is called AC50 is the midpoint of the concentration-response curve, whichever way the signal moves.

Read-out in the test: Epidermal growth factor receptor (EGFR), EGFR (gene 1956)
Description: BSK_hDFCGF_EGFR: BioMAP Diversity Plus: hDFCGF Assay for Epidermal growth factor receptor (EGFR) Biomarker Activity (AID 2283057). The following applies: primary human foreskin fibroblasts; actives raise or lower the signal. The method, then:
BSK_hDFCGF is a cell-based, multiplexed-readout assay that uses foreskin fibroblast, a human skin primary cell, with measurements taken at 24 hours after chemical dosing in a 96-well plate.BSK_hDFCGF_EGFR is an assay component measured in the BSK_hDFCGF assay. It measures EGFR antibody related to regulation of gene expression using ELISA technology.Data from the assay component BSK_hDFCGF_EGFR was analyzed into 1 assay endpoint. This assay endpoint, BSK_hDFCGF_EGFR, was analyzed with bidirectional fitting relative to DMSO as the negative control and baseline of activity. Using a type of binding reporter, gain or loss-of-signal activity can be used to understand changes in the signaling as they relate to the gene EGFR. Furthermore, this assay endpoint can be referred to as a primary readout, because this assay has produced multiple assay endpoints where this one serves a signaling function. To generalize the intended target to other relatable targets, this assay endpoint is annotated to the kinase intended target family, where the subfamily is receptor tyrosine kinase.
The levels of cell surface (or secreted, indicated by the prefix "s") biomarker endpoints were measured by ELISA. Overt cytotoxicity to cells in confluent adherent cultures (all systems other than the BT system) was assessed by measuring total protein levels using sulforhodamine B (SRB) staining in parallel cultures at the time of biomarker measurements, indicated as SRB endpoints. For proliferation assays for adherent cell types, individual cell types are cultured at sub-confluence and relative cell numbers quantified by SRB staining at time points optimized for each system (48 h: 3C and CASM3C systems; 72 h: BT and HDF3CGF systems; 96 h: SAg system). SRB was performed by staining cells with 0.1% SRB after fixation with 10% TCA and reading wells at 560 nm.Viability and proliferation of PBMC (T cells) was quantified by Alamar Blue reduction for the SAg and BT systems. For PBMC viability (referred to as PBMC Cytotoxicity within the assay endpoint names), cells were plated (75,000/well in a 96-well plate) and then chemical samples added for 1 h before addition of activators, SEB and TSST-1 (20 ng/mL final concentration each). Cells were incubated for 90 h. Then, Alamar Blue (20 uL/well) (Invitrogen, Cat DAL1100) was added for 6 h, and the plates were read with a fluorescence microplate reader at 546/580 nm (excitation/emission). For PBMC proliferation, cells were plated and activated as above but incubated for only 16 h prior to addition of Alamar Blue. Plates were read after 6 h.
`O=C(OCCCCCOC(=O)c1ccccc1)c1ccccc1`: the result was inactive. Take `CNCc1cc(F)ccc1Oc1ccc(Cl)c(Cl)c1`: the outcome was inactive. Same read-out and setting: as for `C=CCc1ccc(O)c(OC)c1`, the entry is “inactive”; as for `CCCCc1ccc2c(n1)[C@@H](c1ccc(OC)cc1C[C@H](C)C(=O)O)[C@H](C(=O)O)[C@H]2c1ccc2c(c1)OCO2`, “inactive”. Turning to `CCOC(=O)CCC(=O)OCC`, the result was inactive. On the same count and under the same terms, in the case of `CC(=O)OCCOCCOCCOC(C)=O` it was “inactive”. Still for that read-out and setting: in the case of `COCCOC[C@H](CC1(C(=O)NC2CCC(C(=O)O)CC2)CCCC1)C(=O)Oc1ccc2c(c1)CCC2` (stereo not given in full) it was “inactive”. Same read-out and setting: as for `C[Si]1(C)O[Si](C)(C)O[Si](C)(C)O[Si](C)(C)O1`, the entry is “inactive”. On to `CC=Cc1ccc(O)c(OC)c1`, for which the result was inactive. Still for that read-out and setting: as for `Cc1oc(-c2ccccc2)nc1CCOc1cccc2c1ccn2CCC(=O)O`, the entry is “inactive”; as for `CCNc1cccc(C)c1`, “inactive”; as for `O=C(O)Cc1ccccc1Nc1c(Cl)cccc1Cl`, “inactive”. Still for that read-out and setting: in the case of `NC(=O)Cn1c(=O)cc(CCN2CCN(c3nccc4sccc34)CC2)c2ccc(F)cc21` it was “inactive”; in that of `Nc1ccccc1N`, “inactive”; in that of `CC(=O)Oc1ccccc1C(=O)O`, “inactive”. In the case of `O=c1[nH]cc(F)c(=O)[nH]1`, the result was inactive. The same measure, in the same setting: as for `CC(C)(C)c1cc(O)c(C(C)(C)C)cc1O`, the entry is “inactive”; as for `Cc1cccc(C)c1O`, “inactive”; as for `CC(CO)OC(C)CO` (stereo not given) (tested in a mixture with another compound), “inactive”. The same measure, in the same setting: in the case of `NCC1(Cc2noc(=O)[nH]2)CCCCC1` it was “inactive”; in that of `Cc1cc(=O)[nH]c(=S)[nH]1`, “inactive”.

Regarding `CCc1c(C(=O)NN2CCCCC2)nn(-c2ccc(Cl)cc2Cl)c1-c1ccc(Br)cc1`, the half-maximal activity concentration (AC50) was 1.65 µM (active). On to `CCCCCCCCCCCCCO`, for which the outcome was inactive. As for `Cc1c(C(=O)O)c(O)cc2c1C(=O)c1c(O)c([C@@H]3O[C@H](CO)[C@@H](O)[C@H](O)[C@H]3O)c(O)c(O)c1C2=O`, the result was inactive. Same read-out and setting: in the case of `Cc1ccc(Cl)cc1` it was “inactive”. Same read-out and setting: in the case of `Cc1ccc(C)c(O)c1C` it was “inactive”. Same read-out and setting: as for `CC1(C)CC(N=C=O)CC(C)(CN=C=O)C1` (stereo not given), the entry is “inactive”; as for `CC(C)c1ccc(C(=O)N=C(N)N)cc1S(C)(=O)=O`, “inactive”; as for `CCCCCCCCCCCC(=O)OC`, “inactive”. For the compound `FC(F)(F)C(F)(F)C(F)(F)C(F)(F)C(F)(F)C(F)(F)CCI`, the result was inactive. Same read-out and setting: in the case of `O=[N+]([O-])C(CO)(CO)CO` it was “inactive”; in that of `Cc1ccccc1Cl`, “inactive”; in that of `Oc1ccc2ccccc2c1N=Nc1ccccc1`, “inactive”. Regarding `CN[C@H]1CC[C@@H](c2ccc(Cl)c(Cl)c2)c2ccc(S(N)(=O)=O)cc21`, the half-maximal activity concentration (AC50) was 32.7 µM (active).

Consider `Nc1ccc(S(=O)(=O)c2ccc(N)cc2)cc1`, for which the outcome was inactive. On to `Cc1ccc(N(C)C)cc1`, for which the outcome was inactive. The same measure, in the same setting: in the case of `C1CCC(SSC2CCCCC2)CC1` it was “inactive”.

With `CN1CCN(Cc2cc(-c3ccc4[nH]c(=O)oc4c3)co2)[C@@H](c2ccc(F)cc2)C1`, the result was inactive.

Take `CC(=O)OC/C=C(\C)CCC=C(C)C`: the outcome was inactive. Consider `CC1=C(/C=C/C(C)=C/C=C/C(C)=C/CO)C(C)(C)CCC1`, for which the concentration at half-maximal activity (AC50) is 27.8 µM (active).

Source of the values: PubChem BioAssay (EPA / NIEHS).
